The nature of test [1]: Viability qHTS for spleen associated tyrosine kinase inhibitor (SYKi) naive MV4-11 cells (AID 1963823). Further: nearly all actives have a fitted effect of over 40% in size. Particulars: MV4-11 AML viability, CellTiter-Glo luminescence, 72 h; series mostly up to 45 µM. In outline:
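Viability of MV4-11 AML cells lacking prior SYK inhibitor exposure is scored by CellTiter-Glo luminescence following 72 hr compound incubation at 37 C, 5% CO2, seeded at 500 cells per well.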

Test [2] is described as follows: Viability qHTS for spleen associated tyrosine kinase inhibitor (SYKi) drug resistant MV4-11 cells (AID 1963824). Further: nearly all actives have a fitted effect of over 35% in size. Particulars: SYKi-resistant MV4-11 viability, CellTiter-Glo, 72 h; series mostly up to 45 µM. In outline: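 SYK-inhibitor-resistant MV4-11 AML cells were seeded at 500 per well onto compound and cultured 72 hours (37 °C, 5% CO2). CellTiter-Glo was then added, and after 10 min at room temperature, luminescence gave viability.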

Molecules are shown by their SMILES. Records with an inconclusive call do not appear. Values without a mark were called inactive. Active and inactive are the calls of the source. The call rests on the fitted dose curve; in most records, active means well fitted cell-killing curve with a large enough effect; inconclusive means small, poorly fitted or top-dose-only effect, or effect the other way; inactive means no such curve, though single readings can be large or run the other way.
Potency means the concentration at half of the fitted maximal effect.

In the case of `COC(=O)[C@@]1(O)C=CC[C@@H]2[C@@]3(C)C[C@@H](c4ccoc4)OC(=O)[C@H]3CC[C@]21C`, the Potency result in test [1] and in test [2] was “inactive” in each case.

Regarding `CCC[C@@H]1C[C@@H](C(=O)N[C@H](C(C)Cl)[C@H]2O[C@H](SC)[C@H](O)[C@@H](O)[C@H]2O)N(C)C1` (some centres not stated), the Potency entry in test [1] and in test [2] was “inactive” throughout.

Regarding `CN[C@@H]1[C@@H](O)[C@@H](O[C@@H]2[C@@H](O)[C@H](O[C@H]3O[C@H](CN)[C@@H](O)[C@H](O)[C@H]3O)[C@@H](N)C[C@H]2NC(=O)[C@@H](O)CN)OC[C@]1(C)O`, the Potency entry in test [1] and in test [2] was “inactive” in each case.

On to `Nc1ncnc2c1ncn2[C@H]1CCCO1`, for which the Potency result in test [1] and in test [2] was “inactive” throughout.

Regarding `CC(C)O[C@@H]1O[C@H](CO)[C@@H](O)[C@H](O)[C@H]1O`, the Potency result in test [1] and in test [2] was “inactive” in each case.

As for `CC1=CC2/C=C(\C)CCC(O)C/C=C/C(=O)OC23C(=O)NC(CC(C)C)C3C1C` (configuration not stated), the Potency in test [1] was 8.93 µM (active); in test [2], 10 µM (active).

`CCCc1c(C(C)C)nc(C(C)C)c([C@@H](C)O)c1-c1ccc(F)cc1O`: the Potency is 9.2 µM (active) in test [1] and 8.2 µM (active) in test [2].

In the case of `O=C(O)c1cc(O[C@@H]2O[C@H](CO)[C@@H](O)[C@H](O)[C@H]2O)ccc1O`, the Potency entry in test [1] and in test [2] was “inactive” each time.

Turning to `CC(C)=CCC[C@](C)(O[C@@H]1O[C@H](CO)[C@@H](O)[C@H](O)[C@H]1O)[C@H]1CC[C@]2(C)[C@@H]1[C@H](O)CC1[C@@]3(C)CC[C@H](O)C(C)(C)C3[C@@H](O[C@@H]3O[C@H](CO)[C@@H](O)[C@H](O)[C@H]3O)C[C@]12C` (some centres not stated), the Potency result in test [1] and in test [2] was “inactive” each time.

For the compound `C=C1C(=O)OC2/C=C(\CO)CC/C=C(\C=O)CC(OC(=O)CC(C)C)C12` (configuration not stated), the Potency is 2.27 µM (active) in test [1] and 2.02 µM (active) in test [2].

For `CN[C@H](CC(C)C)C(=O)N[C@H]1C(=O)N[C@@H](CC(N)=O)C(=O)N[C@H]2C(=O)N[C@H]3C(=O)N[C@H](C(=O)N[C@H](C(=O)O)c4cc(O)cc(O)c4-c4cc3ccc4O)[C@H](O[C@H]3C[C@](C)(N)[C@@H](O)[C@H](C)O3)c3ccc(c(Cl)c3)Oc3cc2cc(c3O[C@@H]2O[C@H](CO)[C@@H](O)[C@H](O)[C@H]2O[C@H]2C[C@](C)(NCc3ccc(-c4ccc(Cl)cc4)cc3)[C@@H](O)[C@H](C)O2)Oc2ccc(cc2Cl)[C@H]1O`, the Potency entry in test [1] and in test [2] was “inactive” throughout.

Turning to `Cc1occc(=O)c1O[C@@H]1O[C@H](CO)[C@@H](O)[C@H](O)[C@H]1O`, the Potency result in test [1] and in test [2] was “inactive” throughout.

Regarding `N#Cc1cc([N+](=O)[O-])c2sc(C(N)=O)[n+]([O-])c2c1`, the Potency in test [1] was 1.84 µM (active); in test [2], 1.64 µM (active).

Consider `C[C@H]1/C=C/C=C/C=C/C=C/C=C/[C@@H](O)[C@H](C(=O)O)[C@H](O)C[C@H](O)CCC[C@H](O)C[C@H](O)C[C@H](O)[C@@H](C)C(=O)O[C@@H]1C`, for which the Potency result in test [1] and in test [2] was “inactive” throughout.

Regarding `C[C@@H]1O[C@@H](O[C@H]2[C@H](OC(=O)[C@]34CCC(C)(C)C[C@H]3C3=CCC5[C@@]6(C)CC[C@H](O[C@@H]7O[C@H](CO[C@@H]8OC[C@H](O)[C@H](O)[C@H]8O)[C@@H](O)[C@H](O)[C@H]7O)C(C)(C)C6CC[C@@]5(C)[C@]3(C)C[C@H]4O)OC[C@@H](O)[C@@H]2O)[C@H](O)[C@H](O)[C@H]1O[C@@H]1OC[C@H](O)[C@H](O[C@@H]2OC[C@@H](O)[C@H](O)[C@H]2O)[C@H]1O` (some centres not stated), the viability (% of control) in test [1] was 84.1% [at 9.25 µM]. In test [2], the viability, % of control is 84.6% [at 9.25 µM].

`CC1(C)CC[C@]2(C(=O)O[C@@H]3O[C@H](CO)[C@@H](O)[C@H](O)[C@H]3O)CC[C@]3(C)C(=CCC4[C@@]5(C)C[C@@H](O)[C@H](O)[C@](C)(C=O)C5CC[C@]43C)[C@@H]2[C@@H]1O` (some centres not stated): the Potency entry in test [1] and in test [2] was “inactive” throughout.

For the compound `NC1CCCCN(c2c(F)cc3c(=O)c(C(=O)O)cn(C4CC4)c3c2Cl)C1` (configuration not stated), the Potency entry in test [1] and in test [2] was “inactive” each time.

Turning to `C=C1CCC2C(C)(C(=O)O)CCCC2(C)C1CC/C(=C\CO)CO` (configuration not stated), the Potency result in test [1] and in test [2] was “inactive” each time.

For the compound `O=C(NN1CCCCC1)c1nn(-c2ccc(Cl)cc2Cl)c(-c2ccc(C#Cc3ccc(C(F)(F)F)cc3)s2)c1CNS(=O)(=O)N1CCCC1`, the Potency result in test [1] and in test [2] was “inactive” in each case.

As for `COc1ccc2c(c1)OC[C@]1(O)c3cc4c(cc3O[C@H]21)OCO4`, the Potency result in test [1] and in test [2] was “inactive” in each case.

In the case of `CC1OC(OC2C(O)C(C(=O)O)OC(OC3CCC4(C)C(CCC5(C)C4C=CC4=C6CC(C)(C)CC(O)C6(C)CCC45C)C3(C)C)C2OC2OCC(O)C(O)C2O)C(O)C(O)C1O` (configuration not stated), in test [1], the viability (% of control) is 89.1% [at 9.25 µM]. Also, the viability, % of control in test [2] was 97.4% [at 9.25 µM].

The values above are taken from PubChem BioAssay (NCATS).
